# Screening results as filed in PubChem.
# aSyn UTR act: Activators via SNCA 5'UTR binding, MLPCN | hit rate 7.1% among 300,000 | activity score, % (tested at 7.5 µM), hits read low | alpha-synuclein 5'UTR reporter, activators screen; in the data active means activity score below about -60%
# Hits are given with their value; - = inactive. Not all results are given here.
SMILES,aSyn UTR act
O=C(NC(=S)Nc1ccc(Br)cc1)C1CCC1,-95
Oc1ccc(-c2nnc(SCc3ccccc3)o2)cc1,-138
Cc1nc2ccc(C(=O)Nc3ccccc3Cl)cc2s1,-235
CC(=O)Nc1sc(C)c(C)c1C(=O)OCC(=O)N(CC(C)C)c1c(N)n(Cc2ccccc2)c(=O)[nH]c1=O,-
COc1ccc(C(=O)CC(=O)c2ccccc2)cc1,-125.0
COc1ccc(C(=O)CNc2ccccc2C#N)cc1,-93.0
COc1ccnc(N2CCN(c3ccccc3)CC2)c1C#N,-80
COc1cccc(C(=O)NCCSc2ccc(F)cc2)c1,-156.9
O=c1oc2ccccc2cc1-c1cn2cccnc2n1,-65
C=CCSc1n[nH]c(-c2ccc(OCCC)cc2)n1,-164
CCOc1ccc(OCc2ccc(C(=O)N/N=C(\C)c3ccccn3)cc2)cc1,-
O=C(COc1ccc(/C=N/NC(=O)c2ccncc2)cc1)Nc1ccccc1,-72
CCOc1ccc(C2=Nn3c(nnc3-c3ccc(OC)cc3)SC2)cc1,-
Cc1cc(NC(=O)C(C)C)ncc1NC(=O)c1ccccn1,-87.6
CCn1c2ccccc2c2cc(NC(=O)C(=O)N3CCOCC3)ccc21,-63.5
c1cnc2c(c1)ccc1cccnc12,-
COc1ccccc1NC(=O)Nc1ccc(C(=O)N2CCCCC2)cc1,-99
O=C(Nc1ccc(-c2nc3ccccc3s2)cc1)C1=COCCO1,-
CCOC(=O)c1ccc(NC(=O)Nc2ccon2)cc1,-
CCOC(=O)CSC1=NC(=O)/C(=C\c2ccc(OC(C)=O)cc2)S1,-131
Cc1sc(NC(=O)c2oc3ccccc3c2C)c(C#N)c1C,-107
C/C(N)=C(/C#N)C(=O)CSc1nc2cc(Cl)ccc2s1,-116
O=C(COC(=O)c1cccnc1Cl)Nc1nc(-c2ccccc2)cs1,-63.0
CC(=O)c1sc(NC(=O)COc2ccccc2)nc1C,-108.9
Cc1cnc(NC(=O)CCc2ccccc2)s1,-383
SMILES,aSyn UTR act
CC(/C=N/NC(=O)c1ccc2nc(C)[nH]c2c1)=C\c1ccccc1,-67
CCC(=O)NC(c1ccc(C)cc1)c1cc([N+](=O)[O-])c2cccnc2c1O (stereo not drawn),-
c1ccc(Nc2nc(-c3ccccc3)ns2)cc1,-144
COc1cccc(/C=N/Nc2ccc(Cl)nn2)c1OC,-155
O=c1cc(-c2ccccc2)[nH]c2nc3ccccc3n12,-89
C=CCNC(=O)N1CCCC(C(=O)c2cccc(OC(C)C)c2)C1 (stereo not drawn),-89
CC1CCN(c2ccc(-c3cccc(NC(=O)C(F)(F)F)c3)nn2)CC1,-
Cc1ccc(-c2cc(N)n(-c3ccc(C)cc3)n2)cc1,-124
O=c1[nH]c(=O)n([C@H]2C[C@H](O)[C@@H](CO)O2)cc1C(F)(F)F,-
C/C(=C\c1ccc(N)cc1)c1nc2ccccc2[nH]1,-172.0
Cc1cc2n(n1)SC(Nc1cccc3ccccc13)N2 (stereo not drawn),-93.9
COC(=O)[C@@H]1Cc2c([nH]c3ccccc23)C(C)(C)N1C(=O)CCl,-
O=C(Nc1cccc(S(=O)(=O)N2CCCCC2)c1)c1ccc([N+](=O)[O-])o1,-268
Cn1sc(NC(=O)c2cccc(Cl)c2)nc1=O,-118.2
CC(=O)Nc1ccc(NC(=O)CSc2ccc(-c3ccc4c(c3)OCO4)nn2)cc1,-66
C/C(=N\NC(=O)c1cc(C)[nH]n1)c1ccc(-c2ccccc2)cc1,-78
Cn1cccc1-c1nc2ccc(NC(=O)c3ccco3)cc2[nH]1,-132
CNc1ccccc1C(=O)OCC(=O)c1ccc(F)cc1,-70
Cc1ccc(C(=O)NC(=S)Nc2cccc3nsnc23)cc1,-100.5
COCCCNc1nc(N)c([N+](=O)[O-])c(NCc2ccccc2)n1,-
COC(=O)c1ccc(COc2ccc(C(C)(C)C)cc2)o1,-167
CN(C1=C(NC(=O)c2ccc(Cl)cc2)C(=O)c2ccccc2C1=O)c1ccccc1,-83.4
Cc1cccc(-c2cc3nc4c(c(NCc5ccco5)n3n2)CCCC4)c1,-92.5
N#Cc1cnc(SCCc2ccccc2)nc1N,-71
COc1ccc(O)c(-c2cc(-c3ccccc3Cl)[nH]n2)c1,-115.3
SMILES,aSyn UTR act
O=C(Nc1nc2ccccc2s1)C1CCCO1 (stereo not drawn),-132
Cc1ccc(C(=O)c2cc([N+](=O)[O-])ccc2N2CCN(C)CC2)cc1,-
CCOC(=O)c1sc(NC(=O)c2cccnc2)nc1C,-100
Nn1c(SCc2c(F)cccc2F)nnc1-c1ccccn1,-159.1
CC(C)(C)SCCNC(=O)c1ccccc1,-117.4
O=C(O)c1ccc(Cn2cnc3scc(-c4ccccc4)c3c2=O)cc1,-142
CCN(CC)C(=O)c1sc(NC(=O)c2ccc3c(c2)OCO3)c(C(N)=O)c1C,-105
COc1cccc(C(=O)Nc2cccc(C(C)=O)c2)c1,-114
COc1cc(-c2cc(C(=O)Nc3nc4ccccc4s3)c3ccccc3n2)cc(OC)c1OC,-65.3
O=C(Nc1nc2c(F)cc(F)cc2s1)c1ccccn1,-
CCOc1ccc(N(CC(=O)Nc2cc(C)cc(C)c2)S(C)(=O)=O)cc1,-87.6
C/C(=N\Nc1ccc(Cl)c(C(=O)O)c1)c1ccc2c(c1)OCO2,-72.6
COC(=O)c1sccc1NC(=O)c1ccc(C(C)C)cc1,-87
Cc1ccc(-c2csc(NC(=O)CSc3nc(C)cc(=O)[nH]3)n2)cc1,-114.7
COc1ccc(-c2cc(C(=O)Nc3ccc(C(N)=O)cc3)c3ccccc3n2)cc1,-119
Cc1ccc(C(=O)NCCCc2ccccc2)c(Cl)c1,-100
CCN(CC)c1ccc(NC(=O)Nc2ccc(C(C)=O)cc2)cc1,-68
CCc1ccc(Nc2ncnc3nc[nH]c23)cc1,-70
CC(=O)Cc1nsc(Nc2ccc3c(c2)OCCO3)n1,-125
COc1ccc2cc(C(=O)N(C)Cc3ccccc3)[nH]c2c1,-86
COc1ccc(-c2ccc3sc4ccccc4c(=O)c3c2)cn1,-81
CN(C)c1ccc(/C=N/Nc2nc3ccccc3o2)cc1,-
COc1cccc([C@@H]2Oc3ccc(OC)cc3C(=O)[C@H]2O)c1,-138
O=c1cc(N2CCOCC2)cnn1-c1ccccc1,-123
Cc1cccc(-c2noc(Cc3ccccc3)n2)c1,-169
SMILES,aSyn UTR act
CNC(=O)/C(C#N)=C/c1ccc(-c2ccc(Cl)cc2)o1,-125
O=C(Nc1ccc2c(c1)OCO2)c1n[nH]c(=O)c2ccccc12,-140
Cc1c(C(=O)N(C)c2cccc(Cl)c2)cnn1-c1ccccc1,-104
CN(C(=O)c1ccc(S(=O)(=O)c2cccc(Cl)c2)c([N+](=O)[O-])c1)C1CCCCC1,-86
CC(C)(C)C1CCC(OC(=O)CN2CCCCC2)CC1 (stereo not drawn),-63
Cc1cc2nc(-c3cccnc3SCC(=O)NCc3ccco3)[nH]c2cc1C,-145
CCCCSc1ncc(C(=O)OCC)c(N)n1,-139.6
COc1ccc(/C(C)=N/Nc2nc3ccccc3nc2C)cc1,-67
S=C1NC(c2ccccc2)=NCN1c1ccc(Cl)cc1,-84
O=C(Nc1ccc2c(c1)OCO2)C1CCN(S(=O)(=O)c2cccs2)CC1,-64.3
Cc1ccc2c(CN(C)Cc3cccc(F)c3)cc(=O)oc2c1,-123.6
CC(=O)C(Sc1nc(N2CCOCC2)nc(N2CCOCC2)n1)C(=O)Nc1ccccc1 (stereo not drawn),-66
C(=N\n1cnnc1)/c1cccc(OCCOc2ccccc2)c1,-64.6
Cc1cc(=O)n2nc(-c3ccc(C(F)(F)F)cc3)sc2n1,-149
COc1ccccc1CNC(=O)CN1C(=O)c2cccc(N)c2C1=O,-64.6
